Compounds without any hit were thinned out: in the full panel of roughly 83,000, 20% have a hit.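 Cells were grown in 96-well plates and exposed to the test compound at a single concentration for 48 hours; results are reported as percent growth, with values below 10 considered active.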 Unmarked numbers belong to inactive results. The source made the active and inactive calls.

In this test the test system is A498 renal. In words: NCI-60 one-dose screen, 48 h (100 = growth as untreated, 0 = no growth, -100 = all killed). Conditions: 10 µM unless noted. The protocol:
Growth inhibition of the A498 human tumor cell line is measured as a screen for anti-cancer activity. Cells are grown in 96 well plates and exposed to the test compound for 48 hours. Compounds are tested at a single concentration, which is 10^-5 M for most compounds. The reported endpoint is percent growth (GI% or GIPRCNT), where numbers from 0 - 100% represent growth inhibition, and numbers from -100% - 0 represent cell death. For example, a value of 40 represents 60% growth inhibition. A value of 0 means no net growth occurred over the course of the experiment. A value of -40 indicates 40% of cells at the beginning of the experiment died by the end of the experiment. A value of -100 means all cells are dead at the end of the experiment.
NCI-60 Human Tumor Cell Lines Screen was performed using the standard one-dose NCI protocol, which is described in more detail at https://dtp.cancer.gov/discovery_development/nci-60/default.htm.
Compounds with GIPRCNT values below 10 were considered active. Activity score was based on GIPRCNT using the following formula: […]
Score is 0 for GIPRCNT values of 100 or above, 50 for GIPRCNT values of 0, and 100 for GIPRCNT values of -100.
As for `CC[N+]1(CC)CC[N+]2(CCCC(C)CC2)CC1` (stereo not given), the growth was 95.8%.

Take `COc1ccc2c(c1)c(/C(O)=C1\COC(=O)C1=O)cn2Cc1ccc(F)cc1`: the growth was 91.5%.

With `CCNc1ccc(-c2nc3ccccc3n3cccc23)cc1`, the growth is 62.5%.

With `CCOC(=O)C1=C(C)C(Cl)=N/C1=C\c1[nH]c(Cl)c(C)c1C(=O)OCC`, the growth was 104%.

As to `COc1ccc2c(c1)/C(=N/c1n[nH]c(=S)s1)C(=O)N2`, the growth is 89.9%.

Regarding `CCN1C(=O)N(CC)C2C1NC(=S)N2/N=C/c1ccc(C(F)(F)F)cc1` (stereo not given), the growth is 44.9%.

Take `N#Cc1c(-c2ccccc2)nc(SCc2nnc(-c3ccc(Cl)cc3)o2)[nH]c1=O`: the growth is 107%.

Turning to `CCOC(=O)c1c(C)c2c(n1Cc1ccccc1)CSCC2=O`, the growth is 25.6% [100 µM].

With `CNC(C)[C@H]1CCC2C3CC=C4C(=O)[C@@H](NC(=O)C=C(C)C)CC[C@]4(C)C3CC[C@@]21C` (stereo not given in full), the growth is 56%.

Consider `CCNC(=O)Oc1ccc(/C(=C(/C)Cc2ccc(OC)cc2)c2ccc(OCCN3CCCCC3)cc2)cc1`, for which the growth was 90.8%.

For the compound `NC(=O)c1cccc([C@@H]2O[C@H](CO)[C@@H](O)[C@H]2O)c1`, the growth was 86.6%.

Take `Cc1cccc(Oc2ccc(Nc3ncnc4ccc(NC(=O)CN5CCN(C)CC5)cc34)cc2Cl)c1`: the growth is 5.9% (active).

As for `C[C@]1(O)CC(=O)[C@]2(O)C3=C(C=C[C@]2(O)C1)C(=O)c1c(O)cccc1C3=O`, the growth is 117%.

As for `COc1ccc(C(=O)Cn2c(C(=O)c3ccc(OC)cc3)nc3ccccc32)cc1`, the growth was 34.2%.

`C=C1CC[C@@H]2[C@](C)(COC(C)=O)[C@H](OC(C)=O)CC[C@@]2(C)[C@@H]1CC(Nc1ccc(S(=O)(=O)NC(C)=O)cc1)C1=CCOC1=O` (stereo not given in full): the growth was 73.4%.

For `NC(=O)c1c(NC(=O)c2cccs2)sc2c1CCC(=O)C2`, the growth is 95%.

Consider `CC(=O)c1ccc(Nc2nccc(-c3ccc4ccccc4c3)n2)cc1`, for which the growth is 1.1% (active).

With `COc1ccc2c(c1)c(-c1nc(-c3c[nH]c4ncccc34)cs1)cn2CCCN1CCOCC1`, the growth is 27.8%.

Turning to `C=CC(=O)Nc1ccc(Nc2nccc(-c3ccc(N4CCCC4)c(C#N)c3)n2)cc1`, the growth was -36.9% (active).

With `CCN1C(=O)N(CC)C2C1NC(=S)N2/N=C/c1ccc(OC)cc1` (stereo not given), the growth was 29.9%.

Consider `CC(C)(C)n1cc(-c2ccnc(NCCCNS(=O)(=O)c3ccc(C(F)(F)F)cc3)c2)c(-c2cccc(F)c2)n1`, for which the growth is 92.5%.

With `Cc1ccc(S(=O)(=O)c2nc(-c3ccccc3)oc2Sc2nc3ccccc3s2)cc1`, the growth is 80.4%.

`CCN1CCN(C(=O)[C@]23CC[C@@H](C)[C@H](C)[C@@H]2C2=CC[C@@H]4[C@@]5(C)C/C(=C/c6cccnc6)C(=O)C(C)(C)[C@@H]5CC[C@@]4(C)[C@]2(C)CC3)CC1`: the growth is 43.8%.

Turning to `COc1ccc(-c2ccc(-c3ccc(C(=N)N)nc3)s2)cc1Cl`, the growth was 88.2%.

Regarding `COC(=O)CC[C@@H]1O[C@@H](c2ccc(F)cc2)[C@@H](O)[C@H]1O`, the growth is 112%.

`CN(CCC(=O)c1ccccc1)CCC(=O)c1ccccc1`: the growth was 78.9%.

On to `Cc1ccc(Cl)cc1NC(=O)c1sc2nc3c(cc2c1N)C(=O)CCC3`, for which the growth is 51.2%.

In the case of `O=C1Nc2ccccc2C1(c1c[nH]c2ccccc12)c1c[nH]c2ccccc12`, the growth was 49.3%.

As for `CC1=CC(c2ccco2)=C2C(N)=NNC2N1` (stereo not given), the growth was 86.3%.

Turning to `CCOC(=O)CC1CSC(Nc2ccccc2)=N1` (stereo not given), the growth is 83%.

Take `Cc1ccc(S(=O)(=O)OCCCOS(=O)(=O)c2ccc(C)cc2)cc1`: the growth is 106%.

As for `O=C(Cn1nnc2ccccc21)N/N=C/c1c[nH]c2ccccc12`, the growth is 60.4%.

As for `O=C(CSc1nnc(-c2cc(-c3ccccc3)nc3ccccc23)n1-c1ccccc1)Nc1ccc(C(=O)/C=C/c2ccc(Cl)cc2)cc1`, the growth was 81.5%.

As for `O=C(CI)NC(=O)NC(=O)NCc1ccccc1`, the growth was 91.2%.

On to `O=C(CN1CCCCCC1)Nc1nc2ccc(NCc3ccc(Cl)cc3)cc2s1`, for which the growth was 110%.

Regarding `Fc1cccc(-c2ccc3c(c2)C2(CCNCC2)CN3)c1`, the growth is 102%.

Consider `Cc1ccc(-c2csc(N(C(=O)N3CCN(c4cc5c(cc4F)c(=O)c(C(=O)O)cn5C4CC4)CC3)c3ccccc3)n2)cc1`, for which the growth was 7.58% (active).

In the case of `Cc1ccc(NC(=O)Cn2c(Br)nc3c2c(=O)n(C)c(=O)n3C)cc1`, the growth is -6.02% (active).

On to `CCN1C(=O)N(CC)C2C1NN=c1s/c(=C\c3cnc(C)n3C)c(=O)n12` (stereo not given), for which the growth was -9.65% (active).

On to `COc1ccc(C2=NN(C(C)=O)C(c3cn(-c4ccccc4)nc3-c3ccc(Cl)cc3)C2)cc1` (stereo not given), for which the growth was 80.2%.
